Screening results (PubChem BioAssay)
The list is not random: actives were taken first. Their share in the collection is about 3.3%.
DRD3 antagonist = blocks the human D3 dopamine receptor; 360,000 tested, 2.5% active; D3R cells, DiscoveRx beta-arrestin luminescence, antagonist mode; stronger effect = lower value; P35462; AID 652054; max response, negative = inhibition, %; in the data active = max response below about -50%; inconclusive = no clear call, values can overlap the other calls; note: % is set by controls: 0 for no effect and ±100 for the full control effect
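Cells expressing the human receptor were seeded at 1500 cells/well, incubated overnight at 37 degrees C in 5% CO2, then exposed to library compounds with dopamine controls for 90 minutes at 37 degrees C before luminescent detection.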
D3 ag = agonists of human D3 dopamine receptor; P35462; D3R DiscoveRx beta-arrestin cells, luminescence, 90 min; max activation, %; 410,000 tested, 0.58% active; AID 652048; in the data active = max activation above about 30%; note: 0% is about no effect
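Cells at 1500/well, incubated overnight, then treated with pinned compounds (dopamine as control) for 90 min at 37 degrees C. DiscoveRx reagent added for 30 - 60 minutes at room temperature; luminescence read.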
PI4K2A block = blocks human PI4K2A kinase activity; Q9BTU6; AID 1346378; 420,000 tested, 0.13% active; activity change, negative = inhibition, % at 76.9 µM; purified PI4K2A, ADP-Glo luminescence, 1 h; stronger effect = lower value; in the data active = activity change below about -50%; inconclusive = mostly about -30% to -49%;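 note: -100% = wells without enzyme as full effect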
Target sequence (Q9BTU6 whole entry, looked up): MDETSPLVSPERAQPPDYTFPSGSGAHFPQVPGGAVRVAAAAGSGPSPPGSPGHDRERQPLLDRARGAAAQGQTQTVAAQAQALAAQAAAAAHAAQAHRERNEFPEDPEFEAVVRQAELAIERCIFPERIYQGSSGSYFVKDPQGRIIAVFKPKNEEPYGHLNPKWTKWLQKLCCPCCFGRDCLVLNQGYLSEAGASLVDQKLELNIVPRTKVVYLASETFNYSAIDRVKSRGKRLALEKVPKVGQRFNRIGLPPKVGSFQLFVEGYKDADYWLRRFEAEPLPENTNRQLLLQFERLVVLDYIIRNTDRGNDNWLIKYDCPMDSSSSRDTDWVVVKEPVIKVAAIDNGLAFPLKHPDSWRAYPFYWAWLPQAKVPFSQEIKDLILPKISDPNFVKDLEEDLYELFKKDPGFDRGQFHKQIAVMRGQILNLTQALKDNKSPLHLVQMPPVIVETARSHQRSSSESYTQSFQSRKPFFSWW
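PI4K2A activity was measured by ADP-Glo luminescence: enzyme (4 ug/mL stock) and phosphatidylinositol (1.2 mM stock) in Tris pH 7.5/MgCl2/EGTA/Triton X-100 buffer were reacted with ATP (300 microM stock) for one hour at ambient temperature.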
LDHA block = blocks human lactate dehydrogenase A | AID 1347041 | P00338 | activity change, % (values are at about 110 or 230 µM) | 480,000 tested, 0.15% active | purified LDHA, NADH/diaphorase-resazurin fluorescence; stronger effect = lower value; in the data active = activity change below about -30%; inconclusive = mostly about -25% to -30%;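 note: plate controls were DMSO wells for no effect and wells without enzyme for full effect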
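Remaining NADH was detected by diaphorase (0.133 mg/mL) converting 37 µM resazurin to fluorescent resorufin, read at 0 and 20 minutes. The preceding 5-minute room-temperature reaction used 2 nM LDHA, 0.2 mM sodium pyruvate and 0.06 mM NADH at pH 7.4.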
PI5P4K alpha inh = inhibitors of human PI5P4K alpha; P48426; PI5P4Kalpha enzyme, ADP-Glo luminescence, 60 min; stronger effect = lower value; max response, %; 330,000 tested, 1.2% active; active = max response of -50% or lower; inconclusive = between -30% and -50%; inactive = -30% or higher; note: value at the top dose of about 77 µM; % is set by controls: 0 for no effect and ±100 for the full control effect
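ADP-Glo luminescence end-point read after a 60 min room-temperature kinase reaction of PI5P4Kalpha plus substrate, initiated with ATP at 5 microM final. Buffer: 0.038 M HEPES pH 7.4, EGTA, 0.1% CHAPS, 5% DMSO.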
* hit, by the source's call; ? = inconclusive; / = no result shown; + = active, no number.

SMILES	DRD3 antagonist	D3 ag	PI4K2A block	LDHA block	PI5P4K alpha inh
CCOc1ccc(OCCN(C)Cc2ccccc2)cc1	-83*	-4	7	-12	0
CCOc1ccccc1N1CCN(CC(O)COc2ccc3c(C)cc(=O)oc3c2)CC1 (configuration not stated)	-70*	-9	0	7	/
CCOc1cccc(/C=C(/C#N)c2ccc(C(F)(F)F)cn2)c1	/	/	/	1	/
CCCCCCCCCCC[N+](C)(C)CC/C=C1/c2ccccc2Sc2ccc(Cl)cc21	-124*	-3	-1	2	16
COc1ccc(Cl)cc1NC(=O)[C@H]1C[C@H](C(C)C)N[C@]12C(=O)Nc1c(C)cc(Cl)cc12	/	/	/	1	/
O=C(Cn1nc(C(=O)O)c2ccccc2c1=O)c1ccc(F)cc1	/	/	/	1	/
COCCn1c(SCc2cnc(-c3ccccc3)s2)nnc1-c1ccncc1	6	-5	-3	-2	-8
O=C(O)CCCN1C(=O)/C(=C/C=C/c2ccco2)SC1=S	-28	-5	-10	18	-64*
COC(=O)[C@H](C(C)C)N1Cc2nnn(Cc3ccccc3)c2C=CS1(=O)=O	/	/	6	/	/
OC(COCc1ccccc1)CN1CCN(Cc2ccc3c(c2)OCO3)CC1 (configuration not stated)	-20	-13	-4	-10	-5
COc1ccc(NC(=S)N(CCN(C)C)Cc2cccs2)cc1	1	-8	2	1	2
COc1cccc(CC2(CO)CCCN(Cc3cn(C)c4ccccc34)C2)c1 (configuration not stated)	0	-12	-1	-14	-5
CNC(=O)C1CC(=O)N(c2ccc(OCC(=O)Nc3ccccc3)cc2)C1 (configuration not stated)	-12	-4	-25	-4	-66*
COc1ccc(C2CC(=O)N3CN(C4CCCCC4)CSC3=C2C#N)c(OC)c1 (configuration not stated)	/	3	-15	25	/
CCNC(=S)NC1CC2CCC(C1)N2Cc1ccccc1 (configuration not stated)	-76*	-32	0	3	/
O=C(Nc1nc(-c2ccc(Cl)cc2)cs1)c1cc(=O)c2ccccc2o1	/	/	/	4	/
COc1ccccc1N=Nc1nc(-c2ccccc2)c(-c2ccccc2)[nH]1	-75*	-30	2	2	-3
CCN(C(=O)c1cccs1)C1CC1	/	/	/	3	/
CC(C)CC1Nc2ncnc(N3CCCCC3)c2N(Cc2ccccc2)C1=O (configuration not stated)	-4	-24	0	0	-6
COc1ccccc1NC(=O)COC(=O)c1cc(C)nc2ccccc12	23	1	2	-4	-2
O=C(Cn1cc(C(F)(F)F)cc(Cl)c1=O)Nc1ccccc1Br	/	/	/	-4	/
Cc1ccccc1N1CCN(Cc2ccc([N+](=O)[O-])o2)CC1	-3	-21	-14	-3	0
CN1CCOC(CNCc2cccc(C#N)c2)C1 (configuration not stated)	/	/	/	1	/
O=[N+]([O-])c1ccc(CN2CC(N3CCN(CCO)CC3)CS2(=O)=O)cc1 (configuration not stated)	0	-11	-5	1	-7
O=C(c1cc(=O)[nH]c2ccccc12)N1CCC(Cc2ccccc2)CC1	/	/	/	4	/
SMILES	DRD3 antagonist	D3 ag	PI4K2A block	LDHA block	PI5P4K alpha inh
COCCNC(=O)c1onc(CSc2ccc(F)c(F)c2)c1C(=O)NCCOC	0	30*	-2	-4	2
Cc1cc(NC(=O)C2CC=CCC2C(=O)O)no1 (configuration not stated)	-54*	2	-2	1	1
Cc1ccccc1CNC1CCCCC1	8	-11	-6	2	4
COc1ccc(C(CNC(=O)CCOc2ccccc2)N(C)C)cc1 (configuration not stated)	-76*	-52	-7	-7	/
CCOC(=O)c1c(C)sc2c1N(C(=O)CCl)c1cc(Cl)ccc1S2	-60*	-1	23	2	5
CN1CCc2c(sc(NC(=O)c3ccco3)c2C(N)=O)C1	?	-14	-6	-8	-13
Cc1cc(C)c(C#N)c(N2CCN(Cc3ccccc3)CC2)n1	-93*	-60	8	-2	/
c1cc(CNC2C3CC4CC(C3)CC2C4)cs1 (configuration not stated)	/	/	/	2	/
O=[N+]([O-])c1cccc(CN2CCN(c3cccc4[nH]ccc34)CC2)c1	-97*	-6	1	2	7
O=C(CCCc1ccccc1)N1CCN(C2CCCCC2)CC1	-84*	-6	4	-8	4
O=C1CCN(CCc2ccccc2)CCN1[C@H](COc1ccccc1)c1ccccc1	-3	-32	3	-1	-10
Cc1ccc(CN2CC(N3CCN(C)CC3)CS2(=O)=O)cc1 (configuration not stated)	-68*	-3	0	-8	4
COc1ccc(-c2c(C)sc(NC(=O)c3ccnn3C)c2C#N)cc1	98	55*	-4	-7	-1
CCN(CC)CCNC(=O)c1ccc(Sc2ccc(Cl)cc2)c(NC(C)=O)c1	-77*	-16	4	-5	5
CCc1ccc(-c2cc3c(=O)[nH]nc(SCC(=O)NCCC(C)C)n3n2)cc1	/	/	/	5	/
Ic1ccc(N2CCN(Cc3c[nH]c4ncccc34)CC2)cc1	-58*	-88	-19	-6	-12
CCOC(=O)c1c(S(=O)(=O)N2CCCC(C(=O)Nc3ccc(F)cc3F)C2)c(C)n(C)c1C (configuration not stated)	/	/	/	-13	/
O=C(COC(=O)Cn1cnc2ccccc21)Nc1ccc(Cl)c(C(F)(F)F)c1	/	/	/	3	/
Cc1ccc(C)c2nc3sc(C(=O)N4CCCc5ccccc54)c(N)c3cc12	-54*	-19	4	-7	/
CCCC(=O)Nc1ccc(O)c(-c2nc3cc(CC)ccc3o2)c1	/	/	/	3	/
O=c1oc2cc(O)c(Cl)cc2c2ccccc12	-12	-2	1	2	-28
Cc1c(CC(=O)N2CCN(c3ccccn3)CC2)c(=O)oc2cc(O)ccc12	/	/	/	3	/
COc1ccccc1N1CCN(CCCN=C2CC(=O)N(C)C(=O)N2C)CC1	-56*	-62	-2	-6	-1
O=C(CC1S/C(=N/N=C/c2ccco2)NC1=O)Nc1cccc(Cl)c1Cl (configuration not stated)	-61*	-3	-1	-3	-22
CCC(C)NCCOCCSc1ccc(Cl)cc1 (configuration not stated)	-78*	-10	12	-10	-1
SMILES	DRD3 antagonist	D3 ag	PI4K2A block	LDHA block	PI5P4K alpha inh
CCCCn1c(SCC(=O)NCc2ccco2)nc2ccc(N3CCOCC3)cc2c1=O	23	10	-1	22	/
COc1ccccc1NC(=O)c1cccc(S(=O)(=O)N2CCOCC2)c1	-52*	3	6	-3	4
COc1c(Br)cc(Br)cc1/C=N/NC(=O)c1cccnc1	-96*	-29	0	-1	-10
CCOCc1cc(CN2CCN(c3ccccc3OC)CC2)c(O)c2ncccc12	/	-20	-3	10	/
O=C1c2cc(S(=O)(=O)NCCCO)ccc2-c2ccc(S(=O)(=O)NCCCO)cc21	-51*	2	5	0	-2
C=CCOC(=O)c1cn(CC)c2nc(C)ccc2c1=O	-4	6	-1	-1	-9
